# Experimental data as given in PubChem BioAssay AID588726 (The Scripps Research Institute Molecular Screening Center, 2011).
# Out of some 360,000 compounds screened, about 8,200 (2.3%) were called active. Only a selection was taken, and actives are over-represented in it overall. A number with no mark means an inactive call. Rule as the data show it: active = inhibition above about 27%; inactive = the rest.
# Target: Fructose-bisphosphate aldolase (Mycobacterium tuberculosis (strain ATCC 25618 / H37Rv)) (UniProt P9WQA3)
# Sequence (P9WQA3 whole entry, looked up): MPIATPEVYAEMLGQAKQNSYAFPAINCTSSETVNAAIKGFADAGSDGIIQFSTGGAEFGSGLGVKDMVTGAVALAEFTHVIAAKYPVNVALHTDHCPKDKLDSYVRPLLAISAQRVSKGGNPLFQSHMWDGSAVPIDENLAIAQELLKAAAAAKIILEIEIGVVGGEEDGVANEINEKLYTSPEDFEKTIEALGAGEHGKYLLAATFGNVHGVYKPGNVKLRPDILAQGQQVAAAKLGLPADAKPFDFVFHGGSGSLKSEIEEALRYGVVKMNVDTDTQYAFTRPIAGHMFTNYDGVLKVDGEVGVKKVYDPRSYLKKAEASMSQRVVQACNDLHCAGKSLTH
# Assay: Mtb FBA enzyme inhibitors, primary screen, biochemical, fluorescence, strain H37Rv (AID 588726);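 also: 0% = vehicle and 100% = reference inhibitor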
# Conditions: purified M. tuberculosis FBA, fluorescence read-out, at 1 µM, stronger effect = higher value
row,SMILES,inhibition
1,CCN(CC)C(=O)C1=C(C)N(Cc2ccc(F)cc2)C(=O)C(CC(=O)NC2CCCC2)C1 (stereo not drawn),-1.29%
2,Cc1ccc(NC(=O)COC(=O)CN2CCSC2=O)cc1F,-1.26%
3,Cc1cc(C)cc(NC(=O)CSCc2cnn(-c3ccccc3)c2-n2cccc2)c1,-1.78%
4,CCCNc1ncnc2sc(C)c(C)c12,2.22%
5,Cc1ccc(-c2nc3ccccc3[nH]2)cc1N,176% (active)
6,CC1(C)O[C@@H]2[C@H](O1)[C@@H](CO)O[C@H]2n1c(N2CCCCC2)nc2c(N)ncnc21,0.56%
7,CC(C)(C)NC(=O)c1cc(NC(=O)c2ccco2)cc(NC(=O)c2ccco2)c1,1.27%
8,O=C(Nc1cccc(Cl)c1)c1cncn1-c1ccc(F)cc1,6.15%
9,CC(C)c1ccc(/C=C/C(=O)NCCCN2CCOCC2)cc1,0.72%
10,Cc1cc(C)c2nc3nc(C)cc(C)c3c(N)c2c1,42.9% (active)
11,Cc1occc(=O)c1OCc1c(Cl)cccc1Cl,2.61%
12,CCc1cc(=O)oc2cc(C)cc(OCC(=O)N3CCC[C@@H]3C(=O)O)c12,106% (active)
13,Cc1nc2ccccc2cc1O,116% (active)
14,CC(C)[C@@H](C(=O)O)N(Cc1cccc(CN([C@H](C(=O)O)C(C)C)S(C)(=O)=O)c1)S(C)(=O)=O,5.75%
15,CCO[C@@H]1OC(C(=O)NC2CC2)=C[C@H](C)[C@H]1CCCO,-0.48%
16,S=c1[nH]nc(Nc2ccccc2)s1,3.65%
17,S=C(NC1CCCCC1)NN1CCOCC1,-5.42%
18,CCN(CC(=O)Nc1cc(Cl)ccc1C)C(=O)CSCc1ccc(C)cc1,2.85%
19,CCCCOC(=O)Nc1sc2nc(C)cc(C)c2c1-n1cccc1,5.62%
20,COc1cccc(C2CC(c3cccs3)=NN2C(=O)CSC2=NCCS2)c1OC (stereo not drawn),6.98%
21,Cc1cc(Br)ccc1SCC(=O)OCC(=O)NCc1ccc2c(c1)OCO2,-1.37%
22,Cc1nccn1-c1ccc(NC(=O)[C@H]2O[C@@H](n3cnc4c(N)ncnc43)[C@H](O)[C@@H]2O)cc1,0.84%
23,Nc1cccc(-c2cc(-c3ccccc3)nc(-c3cccc(N)c3)n2)c1,16.1%
24,Cc1cc2cc3n(c2nn1)N=C(Cl)CC3,83.2% (active)
25,Cc1cc(C(C)(C)C)oc1C(=O)N(CC(=O)NC1CCCC1)Cc1ccc(Cl)cc1,3.61%
26,CC(C)Cn1c(N)c(C(=O)COC(=O)C2CCCN2C(=O)c2cccs2)c(=O)n(C)c1=O (stereo not drawn),2.37%

row,SMILES,inhibition
1,O=C(NCc1ccccc1)c1onc(CSc2nc3ccccc3[nH]2)c1C(=O)NCc1ccccc1,27.9% (active)
2,CCCCn1c(SCc2ncc(-c3ccccc3)o2)nc2cc(S(N)(=O)=O)ccc21,-3.35%
3,CC1(C(=O)NCc2ccco2)Cc2c(-c3ccc4c(c3)OCO4)ccnc2O1 (stereo not drawn),46.9% (active)
4,COc1ccc(C(C)C)cc1S(=O)(=O)Nc1ncn[nH]1,-1.62%
5,c1ccc(Cc2c(-c3ccco3)nc3c4ccccc4ccn23)cc1,33.2% (active)
6,CCCC(O)(c1ccccc1)C(c1ccccc1)c1ccccn1 (stereo not drawn),-3.41%
7,CC1=C(C(=O)N2CCOCC2)CC(CC(=O)NCc2cccs2)C(=O)N1CCCN1CCCC1=O (stereo not drawn),2.87%
8,CCCCC1N2CC3([N+](=O)[O-])CN1CC([N+](=O)[O-])(C2)C3(C)C (stereo not drawn),2.82%
9,COc1ccc(C(=O)NCCSc2ccccc2C)cc1,0.09%
10,N#Cc1c(C(F)(F)F)cc(-c2cccs2)nc1N1CCCCC1,11%
11,CCn1c(=O)cc(SCC(=O)NCCC2=CCCCC2)c2ccccc21,6.21%
12,Cc1cccc(NC(=O)Cc2ccc(Br)cc2)n1,-1.42%
13,Cc1ccc(S(=O)(=O)NCC(=O)OCC(=O)N2CCc3ccccc32)cc1,0.04%
14,COc1ccc(N2C(=O)C3CCCN3C2c2cccs2)cc1 (stereo not drawn),1.46%
15,O=C(NNc1c2ccccc2nc2ccccc12)c1cc2ccccc2cc1O,-10.4%
16,O=C(NCCCN1CCCC1=O)C(=O)NCC1OCCN1S(=O)(=O)c1ccc(Br)cc1 (stereo not drawn),6.34%
17,Cc1nn(-c2ccccc2)nc1C(=O)OCC(=O)N1CCCCC1C (stereo not drawn),31.5% (active)
18,COC(=O)COc1cc(C)cc2oc(=O)c3c(c12)CCCC3,28.4% (active)
19,CC(Oc1cc2oc(=O)c3c(c2cc1Cl)CCCC3)C(=O)NCc1ccncc1 (stereo not drawn),26.1%
20,CCN1CCCC1Cn1cnc2c([nH]c3cc(OC)ccc32)c1=O (stereo not drawn),1.27%
21,CCCCc1nc(NCCN)c(C#N)c2c1CSC(C)(C)C2,5.12%
22,C[C@@H](C(=O)Nc1ccc2ccccc2c1)[C@@H]1C[C@@]1(C)[C@@H](NC(=O)c1cccnc1)c1ccccc1,-0.2%
23,COc1ccc(OC)c(NC(=O)C2CCCN2S(=O)(=O)c2ccc3c(c2)CC(C)N3C(C)=O)c1 (stereo not drawn),-1.84%
24,C[n+]1ccc(C(=O)NCc2ccccc2)cc1,3.53%
25,Cc1cc(C(=O)OCC(=O)N2C(C)CCCC2C)c2ccccc2n1 (stereo not drawn),6.33%
26,COc1ccc(-n2nc(C(=O)NCC(=O)Nc3cccc(C)n3)c3ccccc3c2=O)cc1,-0.39%

row,SMILES,inhibition
1,CC(=O)N1CCN(S(=O)(=O)c2c(F)cc(F)c(Cl)c2F)CC1,-0.88%
2,O=C(Cn1nnc(-c2ccccc2)n1)NC(=O)NC1CCCC1,0.56%
3,CC[C@@]1(C(=O)OC)N[C@H](CN(C)C(C)=O)[C@@H]2C(=O)N(C)C(=O)[C@@H]21,-0.4%
4,COc1ccc(NC2CC(=O)N(C)C2=O)cc1 (stereo not drawn),1.09%
5,CCc1ccccc1NC(=O)CCOc1ccccc1,0.8%
6,CCCCn1c(N)c(N(Cc2ccccc2OC)C(=O)COc2cc(C)ccc2Cl)c(=O)[nH]c1=O,1.47%
7,Cc1cccc(C)c1NC(=O)c1ccc(CN2CCc3ccccc3C2)cc1,1.47%
8,Cc1c(CCC(=O)O)c(=O)oc2cc(OCc3ccc(Br)cc3)ccc12,46.6% (active)
9,CN1CCC[C@@H]1CCO[C@](C)(c1ccccc1)c1ccc(Cl)cc1,-4.31%
10,Cc1cc(C)c2c(n1)nn1c(-n3ccnc3)cc(C)nc21,27.6% (active)
11,O=C(Cc1cccs1)N(CC1CCCO1)C1(C(=O)NC2CCCCC2)CCCCC1 (stereo not drawn),-1.48%
12,Cc1nn(Cc2ccccc2)c(C)c1CNC(=O)c1ccc(F)c(S(=O)(=O)N2CCOCC2)c1,0.09%
13,CCOC(=O)C1CCN(C(=O)/C=C/c2cc(OC)c(OC)c(OC)c2)CC1,6.09%
14,COc1cccc(NC(=O)COc2cc(C)cc3oc(=O)cc(C)c23)c1,7.86%
15,Cn1ncc(N2CCN(S(=O)(=O)c3ccc(Br)cc3)CC2)c(Cl)c1=O,-2.21%
16,COCCCNC(=O)c1ccc(-c2c(C)noc2C)c2ccoc12,1.17%
17,CCOC(=O)c1c(CN2CCOCC2)n(-c2ccccc2)c2ccc(O)cc12,-1.31%
18,Cn1cc(-c2ccccc2)cc(C#N)c1=O,50.3% (active)
19,CN(C)c1ccc(/C=N/NC(=O)C(O)c2ccc(Br)cc2)cc1 (stereo not drawn),39.7% (active)
20,Cc1cc(OCc2cc(C(=O)O)oc2C)c2c3c(c(=O)oc2c1)CCCC3,107% (active)
21,N=c1ccn(CC(=O)NC(N)=O)c2ccccc12,0%
22,CC1CN(/C=C/C(=O)C(F)(F)F)CC(C)O1 (stereo not drawn),-2.87%
23,CC(C)C(NS(=O)(=O)c1cccs1)C(=O)Nc1nc(C(C)(C)C)cs1 (stereo not drawn),2.98%
24,O=C(CNC(=O)OCc1ccccc1)Oc1cc2oc(=O)cc(-c3ccccc3)c2cc1Cl,36.7% (active)
25,Cc1ccc(Cn2c(=N)c(S(=O)(=O)c3ccc(C)cc3)cc3c(=O)n4ccccc4nc32)cc1,3.69%
26,CCc1ccc(OCC(=O)OCC(=O)c2c(N)n(C)c(=O)n(C)c2=O)cc1,3.53%

row,SMILES,inhibition
1,C=Cn1c(C(=O)O)ccc1-c1ccc(OC)cc1,1.98%
2,COC(=O)NNC(=O)C1CCC(C)CC1 (stereo not drawn),1.9%
3,CN(C)C(=O)CCC(=O)N1CCCCC1C(=O)Nc1ccc(Oc2ccccc2F)cc1 (stereo not drawn),-1.93%
4,Cc1coc2c1c(C)cc1oc(=O)c(CC(=O)NCC(=O)N[C@H](C(=O)O)C(C)C)c(C)c12,105% (active)
5,CC[C@@H]1Cc2cc(O)ccc2C2=C1c1ccc(O)cc1C[C@H]2CC,89.3% (active)
6,CCCc1cc(=O)oc2c(C)c(OCC(=O)Nc3ccccn3)ccc12,14.2%
7,CS(=O)(=O)N(Cc1ccccc1Cl)c1ccc(C(=O)NCc2cccnc2)cc1,-3.74%
8,O=C(Nc1ccccc1)c1ccccc1NC(=O)C(F)(F)F,-0.1%
9,COc1cccc2cc(C(=O)N(C)C)c(=O)oc12,-1.37%
10,Cc1cccc(-c2cnc(C(O)c3cc(C)cc(C)c3)[nH]2)c1 (stereo not drawn),-2%
11,O=C(O/N=C(/c1ccccc1)c1ccncc1)c1ccccc1[N+](=O)[O-],2.83%
12,CC(C)CCNC(=O)CC1C(=O)N(Cc2ccccc2)C(C)c2nc3ccccc3n21 (stereo not drawn),-2.2%
13,COC(=O)c1ccc(C)c(NC(=O)Cn2c(C)csc2=O)c1,-1.21%
14,CCCCN(CCCC)CCC(O)c1cc2c(Cl)cc(Cl)cc2c2cc(C(F)(F)F)ccc12 (stereo not drawn),-0.59%
15,CCOC(=O)c1c(C)oc2cc(Sc3ccccc3)c(O)c(O)c12,-6.47%
16,C/C(=N\NC(=O)c1cc(-c2ccc(O)cc2)nc2ccccc12)c1cccnc1,0.88%
17,COc1cc(OC)cc(C(=O)N[C@H](C(=O)Nc2nc3ccccc3[nH]2)C(C)C)c1,-0.55%
18,CN(C(=O)CSc1nnnn1-c1ccccc1)C1CCCCC1,5.06%
19,CCOC(=O)c1cc2cc(C)ccc2[nH]1,31.8% (active)
20,CC(C)(C)C(=O)Nc1cccc(-c2ccc[nH]2)n1,29.7% (active)
21,O=C(Nc1cccc2ccccc12)N1CCN(Cc2ccc3c(c2)OCO3)CC1,41.2% (active)
22,CCc1cc(=O)oc2cc(OCC(=O)N3CCCc4ccccc43)ccc12,5.17%
23,Cc1ccc(Nc2ccccc2N)cc1,8.06%
24,CCOc1ccc(S(=O)(=O)N2CCCC(C(=O)N3CCC(C(N)=O)CC3)C2)cc1Cl (stereo not drawn),2.08%
25,CCOc1ccc(OCC)c(NC(=O)C(NS(=O)(=O)c2ccc3c(c2)oc(=O)n3C)C(C)C)c1 (stereo not drawn),0.18%
